SMILES strings stand for the structures. Inconclusive results are not listed. Entries that show only a call come without a potency. Activity calls are given as the source filed them. Unless noted, calls follow the shape of the full dose curve.

In PubChem BioAssay (Tox21) one finds Potency data, which are given here for 35 compounds.

Chain of Muscarinic acetylcholine receptor M1 (Homo sapiens) (P11229 whole entry, looked up): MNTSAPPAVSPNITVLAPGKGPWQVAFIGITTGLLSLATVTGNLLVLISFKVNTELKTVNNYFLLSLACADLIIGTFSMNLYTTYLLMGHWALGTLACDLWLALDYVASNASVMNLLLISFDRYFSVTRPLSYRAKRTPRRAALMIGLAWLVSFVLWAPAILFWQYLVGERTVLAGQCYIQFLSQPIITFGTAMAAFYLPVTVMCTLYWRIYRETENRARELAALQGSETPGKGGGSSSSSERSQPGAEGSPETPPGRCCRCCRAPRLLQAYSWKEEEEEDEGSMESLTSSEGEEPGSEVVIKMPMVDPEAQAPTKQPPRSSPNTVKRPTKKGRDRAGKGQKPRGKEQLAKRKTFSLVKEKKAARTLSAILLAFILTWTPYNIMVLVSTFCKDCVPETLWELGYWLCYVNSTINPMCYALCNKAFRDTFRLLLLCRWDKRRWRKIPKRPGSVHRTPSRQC

The first experiment addresses Muscarinic acetylcholine receptor M1 (Homo sapiens) (UniProt P11229). Put plainly: Cholinergic receptor muscarinic 1 (CHRM1) small molecule antagonists, cell-based qHTS assay (AID 1963588). Also: nearly all actives have a fitted effect of over 40% in size. Also: potency is read from the fitted curve at half-maximal effect. The conditions noted are these: CHRM1-CHO antagonist mode, calcium flux fluorescence; series mostly up to 61.5 µM. A digest of the protocol: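 CHRM1-CHO calcium-flux assay, antagonist mode. Cells were seeded 18 h, dye-loaded 1 h at 37 C and given compound for 5 min at RT, then acetylcholine was added at 50nM. FDSS fluorescence was read 3 min; 15 concentrations, three runs.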
For `CC(=O)N(C)C`, the Potency entry is “inactive”.

As to `CN1CCN(CCCN2c3ccccc3Sc3ccc(S(=O)(=O)N(C)C)cc32)CC1`, the Potency was 5.16 µM (active).

Regarding `CCCCCCCC1CCC(=O)O1` (stereo not drawn), the Potency result was “inactive”.

The next experiment has the same target. Put plainly: Cholinergic receptor muscarinic 1 (CHRM1) small molecule agonists, cell-based qHTS assay (AID 1963589). Also: nearly all actives have a fitted effect of over 35% in size. The conditions noted are these: CHRM1-CHO cells, agonist mode, calcium flux fluorescence; series mostly up to 76.8 µM. The method, boiled down: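 Measures agonist-induced intracellular calcium rise. Stable human CHRM1 CHO line, 1 h dye load at 37 C, compounds from DMSO, kinetic fluorescence read.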
Turning to `COc1cc(C)nc(-n2nc(C)cc2OC)n1`, the Potency entry is “inactive”.

For the compound `C=C1C(=C/C=C2\CCC[C@]3(C)[C@@H]([C@H](C)/C=C/[C@@H](O)C4CC4)CC[C@@H]23)C[C@@H](O)C[C@@H]1O`, the Potency result is “inactive”.

On to `Nc1cccc2c(N)cccc12`, for which the Potency result was “inactive”.

Take `CNCC[C@H](Oc1cccc2ccccc12)c1cccs1`: the Potency entry is “inactive”.

Regarding `CC1(C)CCC[C@]2(C)[C@H]3CCO[C@]3(C)CC[C@@H]12`, the Potency result was “inactive”.

On to `O=C(NCC(O)CO)c1c(I)c(C(=O)NCC(O)CO)c(I)c(N(CCO)C(=O)CO)c1I` (stereo not drawn), for which the Potency result was “inactive”.

For `CC[C@@H]([C@H](C)O)n1ncn(-c2ccc(N3CCN(c4ccc(OC[C@@H]5CO[C@@](Cn6cncn6)(c6ccc(F)cc6F)C5)cc4)CC3)cc2)c1=O`, the Potency result is “inactive”.

With `O=C1Cc2ccccc2C1`, the Potency result was “inactive”.

For the compound `Cc1c(C)n(Cc2ccccc2)c2ccc(C(=O)OCCN(C)C)cc12`, the Potency result was “inactive”.

With `C=C(C)C(=O)OCC(O)COc1ccc(C(C)(C)c2ccc(OCC(O)COC(=O)C(=C)C)cc2)cc1` (stereo not drawn), the Potency result was “inactive”.

As to `COc1cc(Cl)c(OC)cc1N`, the Potency entry is “inactive”.

For `Nc1ccc(N)c([N+](=O)[O-])c1`, the Potency result was “inactive”.

Regarding `CC1CCCC1`, the Potency entry is “inactive”.

`CN1[C@@H]2CC(OC(=O)[C@H](CO)c3ccccc3)C[C@H]1[C@@H]1O[C@@H]12` (stereo partly drawn): the Potency result is “inactive”.

With `CS(=O)(=O)c1ccc([C@@H](CC2CCCC2)C(=O)Nc2cnccn2)cc1Cl`, the Potency entry was “inactive”.

Regarding `CN1CCC(N(Cc2cccs2)c2ccccc2)CC1`, the Potency result was “inactive”.

As for `COc1ccc2ccccc2c1`, the Potency entry is “inactive”.

As for `CCOC(=O)CC(=O)C(=O)OCC`, the Potency result is “inactive”.

With `Cc1nc(-c2ccccn2)ncc1C(=O)Nn1cc(C)c2cc(F)ccc21`, the Potency entry was “inactive”.

Turning to `COCCOC`, the Potency result is “inactive”.

Take `COC(=O)[C@H]1[C@H]2C[C@@H]3c4[nH]c5cc(OC)ccc5c4CCN3C[C@H]2C[C@@H](OC(=O)/C=C/c2ccc(O)c(OC)c2)[C@@H]1OC`: the Potency entry was “inactive”.

Turning to `CC(=O)N(C)C`, the Potency entry is “inactive”.

Turning to `CN1CCN(CCCN2c3ccccc3Sc3ccc(S(=O)(=O)N(C)C)cc32)CC1`, the Potency entry is “inactive”.

Test system in another experiment: not listed separately
Put plainly: cAMP Responsive Elements (CRE) small molecule agonists, cell-based qHTS assay (AID 1963590). The conditions noted are these: CRE-bla HEK293T, beta-lactamase FRET ratio, 3 h; series mostly up to 92.4 µM. A digest of the protocol: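 A CRE-responsive beta-lactamase reporter in HEK 293T cells was used. Treatment ran 3 h at 37 C; detection used LiveBLAzer B/G FRET substrate for 2 h at room temperature.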
Background: qHTS replaces the single test concentration by a dilution series.
Consider `COc1cc(C)nc(-n2nc(C)cc2OC)n1`, for which the Potency result is “inactive”.

Regarding `COc1c2occc2cc2ccc(=O)oc12`, the Potency result was “inactive”.

In the case of `O=P(c1ccccc1)(c1ccccc1)c1ccccc1`, the Potency entry is “inactive”.

`Nc1cccc2c(N)cccc12`: the Potency result is “inactive”.

As for `CNCC[C@H](Oc1cccc2ccccc12)c1cccs1`, the Potency entry is “inactive”.

For the compound `CC1(C)CCC[C@]2(C)[C@H]3CCO[C@]3(C)CC[C@@H]12`, the Potency entry was “inactive”.

For `O=C(NCC(O)CO)c1c(I)c(C(=O)NCC(O)CO)c(I)c(N(CCO)C(=O)CO)c1I` (stereo not drawn), the Potency result was “inactive”.

In the case of `S=P(N1CC1)(N1CC1)N1CC1`, the Potency entry is “inactive”.

Consider `COc1cc(Cl)c(OC)cc1N`, for which the Potency entry was “inactive”.

As for `Clc1ccccc1CN1CCc2sccc2C1`, the Potency entry was “inactive”.

As for `O=C1c2c(O)ccc(O)c2C(=O)c2c(NCCNCCO)ccc(NCCNCCO)c21`, the Potency result was “inactive”.

As for `CN1[C@@H]2CC(OC(=O)[C@H](CO)c3ccccc3)C[C@H]1[C@@H]1O[C@@H]12` (stereo partly drawn), the Potency result was “inactive”.

Take `CCCCOC(=O)c1ccccc1C(=O)OCC(CC)CCCC` (stereo not drawn): the Potency entry is “inactive”.

Take `CN1CCC(N(Cc2cccs2)c2ccccc2)CC1`: the Potency entry was “inactive”.

With `CN(C)CCOC(c1ccccc1)c1ccccc1`, the Potency result was “inactive”.

As to `CCOC(=O)CC(=O)C(=O)OCC`, the Potency result is “inactive”.

With `COc1cc([C@@H]2c3cc4c(cc3[C@@H](O[C@@H]3O[C@@H]5CO[C@@H](C)O[C@H]5[C@H](O)[C@H]3O)[C@H]3COC(=O)[C@H]23)OCO4)cc(OC)c1O`, the Potency result was “inactive”.

`Cc1nc(-c2ccccn2)ncc1C(=O)Nn1cc(C)c2cc(F)ccc21`: the Potency entry is “inactive”.

As for `COCCOC`, the Potency entry is “inactive”.

For `CC(C)(C(=O)O)c1ccc(C(O)CCCN2CCC(C(O)(c3ccccc3)c3ccccc3)CC2)cc1` (stereo not drawn), the Potency result is “inactive”.

Test system in another experiment: not listed separately
Put plainly: cAMP Responsive Elements (CRE) small molecule antagonists, cell-based qHTS assay (AID 1963591; active = well fitted inhibition curve with a large enough effect in the signal ratio in the repeat runs, not every such curve was filed as active; the % refers to the signal ratio; also: potency is read from the fitted curve at half-maximal effect). The conditions noted are these: CRE-bla HEK293T, beta-lactamase FRET ratio; series mostly up to 92.4 µM. A digest of the protocol:
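HEK293T cells carrying a CRE-driven beta-lactamase reporter receive compound and NKH477 (0.25 uM final) for 3 h. Fluorescence from LiveBLAzer B/G FRET substrate is read after 2 h at room temperature.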
In the case of `COc1cc(C)nc(-n2nc(C)cc2OC)n1`, the Potency entry was “inactive”.

Regarding `COc1c2occc2cc2ccc(=O)oc12`, the Potency entry is “inactive”.

In the case of `O=P(c1ccccc1)(c1ccccc1)c1ccccc1`, the Potency result is “inactive”.

`Cc1cnc(C(=O)NCCc2ccc(S(=O)(=O)NC(=O)NC3CCCCC3)cc2)cn1`: the Potency entry was “inactive”.

`CNCC[C@H](Oc1cccc2ccccc12)c1cccs1`: the Potency entry is “inactive”.

With `CC1(C)CCC[C@]2(C)[C@H]3CCO[C@]3(C)CC[C@@H]12`, the Potency entry was “inactive”.

With `O=C(NCC(O)CO)c1c(I)c(C(=O)NCC(O)CO)c(I)c(N(CCO)C(=O)CO)c1I` (stereo not drawn), the Potency entry is “inactive”.

Regarding `O=C1c2c(O)ccc(O)c2C(=O)c2c(NCCNCCO)ccc(NCCNCCO)c21`, the Potency was 21.1 µM (active).

As for `COc1ccc2cc([C@H](C)C(=O)O)ccc2c1`, the Potency result is “inactive”.

`CC1CCCC1`: the Potency result was “inactive”.

For the compound `CN1[C@@H]2CC(OC(=O)[C@H](CO)c3ccccc3)C[C@H]1[C@@H]1O[C@@H]12` (stereo partly drawn), the Potency result is “inactive”.

As to `CCCCOC(=O)c1ccccc1C(=O)OCC(CC)CCCC` (stereo not drawn), the Potency entry was “inactive”.

With `CN1CCC(N(Cc2cccs2)c2ccccc2)CC1`, the Potency result is “inactive”.

With `CN(C)CCOC(c1ccccc1)c1ccccc1`, the Potency entry is “inactive”.

Turning to `CCOC(=O)CC(=O)C(=O)OCC`, the Potency result is “inactive”.

Take `Cc1nc(-c2ccccn2)ncc1C(=O)Nn1cc(C)c2cc(F)ccc21`: the Potency entry was “inactive”.

`CC(C)(C(=O)O)c1ccc(C(O)CCCN2CCC(C(O)(c3ccccc3)c3ccccc3)CC2)cc1` (stereo not drawn): the Potency result is “inactive”.
